# In ChEMBL document CHEMBL3988442, “University of Dundee, Small-Polar-MMV Screening Library” (2021):
# Hit rate of the full screen: of about 66,000 compounds, about 960 (1.5%) showed an effect of 50% or more. This excerpt belongs to a sample that is enriched for strong results.
# Test system: Trypanosoma brucei
# Assay: Trypanosoma brucei 72 hour study
# Assay type: functional, organism-based
# Design: scale not given: in the data most compounds retested in dose-response had high values
smiles,measurement,setting,value
O=C(O)c1ccccc1-c1c(-c2ccccc2)ncn1CC1CCCO1 (stereo not drawn),Percent Effect,"30 µM, 30.03 µM",-42.19%
Cc1cc(C)c2cc(CNC(C)C)c3nn(C)c(=O)n3c2c1,Percent Effect,"30.3 µM, […]",99.68%
CO[C@H]1CCN(c2ccc(C)nn2)[C@H]1Cc1cnn(C)c1,Percent Effect,"30 µM, 30.03 µM",12.56%
Cl.c1cnc2c(c1)cc(C1CCOCC1)n2CCN1CCOCC1,Percent Effect,"30.3 µM, […]",3.621%
CC1=Nc2c(c(=O)[nH]n2C2CCCC2)C(c2ccc(O)cc2)S1 (stereo not drawn),Percent Effect,"30 µM, 30.03 µM",-3.6%
O=C(C1CCOCC1)N1CCc2ncc(CN3CCOCC3)n2CC1.O=C(O)C(F)(F)F,Percent Effect,"30.3 µM, […]",-405.3%
Cn1nc(C2CNCCO2)cc1CCOc1ccc(C(F)(F)F)cc1 (stereo not drawn),Percent Effect,"30.3 µM, […]",20.05%
Cc1ccc2c(c1)CN(C(=O)c1cccnc1)C(CN(C)C)CO2.Cl (stereo not drawn),Percent Effect,"30.3 µM, […]",-3.741%
O=C(O)CCn1ccc2c(nnc3c(-c4ccc(F)cc4)cnn32)c1=O,Percent Effect,"30 µM, 30.03 µM",-41.42%
COC(=O)c1ccc2c(-c3ccnc(NCCO)n3)c[nH]c2c1,Percent Effect,"30.3 µM, […]",8.363%
Cc1nnc(CN2CCCC(CCc3ccccc3C(F)(F)F)C2)o1 (stereo not drawn),Percent Effect,"30.3 µM, […]",32.35%
CC(C)Cc1noc(CN2CCOCC2C)n1 (stereo not drawn),Percent Effect,"30 µM, 30.03 µM",-14.5%
C=C1C(C)(C)[C@H]2CC[C@]1(C(=O)N1CCC(Cn3cc(CO)nn3)CC1)C2,Percent Effect,"30 µM, 30.03 µM",-32.31%
O=C(O)C1CCCN1c1nc(-c2ccc(Cl)cc2)cc(C(F)(F)F)n1 (stereo not drawn),Percent Effect,"30 µM, 30.03 µM",-38.97%
CN(Cc1cccnc1)[C@@H]1CN(C(=O)c2ccoc2)[C@@H]2CCCO[C@H]12.O=C(O)C(F)(F)F.O=C(O)C(F)(F)F,Percent Effect,"30.3 µM, […]",-7.538%
Cc1nc(CNc2cccc(Cl)c2Cl)cs1,Percent Effect,"30.3 µM, […]",13.05%
COc1cccc(CN2CCCC2c2ccc[nH]2)c1 (stereo not drawn),Percent Effect,"30 µM, 30.03 µM",1.101%
CCCn1cc(-c2cc(-c3ccoc3)c(C#N)c(N)n2)c(C)n1,Percent Effect,"30 µM, 30.03 µM",-1.944%
CC(C)NC(=O)N1CC[C@H]2N(C)CC[C@@]2(C(=O)Nc2cccnc2)CC1,Percent Effect,"30.3 µM, […]",-97.82%
CN(Cc1cccnc1)C1CC2(CCN(Cc3ccccn3)CC2)C1.O=C(O)C(F)(F)F.O=C(O)C(F)(F)F.O=C(O)C(F)(F)F,Percent Effect,"30.3 µM, […]",-569.4%
Cc1ccc(Cl)c(CN2CCC(c3nccn3C(C)C)CC2)c1F,Percent Effect,"30 µM, 30.03 µM",104.1%
O=C(NC1CCCC1)C1Cc2nc(-c3ccsc3)sc2N1CC1CC1 (stereo not drawn),Percent Effect,"30.3 µM, […]",33.5%
Cc1ccc2nc(-c3nc4c([nH]3)CC(C)(C)CNC4=O)cn2c1,Percent Effect,"30 µM, 30.03 µM",106.8%
CC(C)Oc1cc(N2CC[C@H](CO)[C@@H](O)C2)nc(N)n1,Percent Effect,"30 µM, 30.03 µM",-21.24%
COc1c(C)cnc(CN(C)C2CCCCC2)c1C,Percent Effect,"30 µM, 30.03 µM",75.58%
COc1ccc2c(c1)c(-c1nc(N(C)C)ncc1CN)cn2C,Percent Effect,"30.3 µM, […]",100.6%
CC(C)c1cc(C2CCN(C(=O)Cn3cnc4ccccc43)CC2)[nH]n1,Percent Effect,"30 µM, 30.03 µM",-44.45%
Cc1nc(Nc2ncccn2)cc(C2CCCN2CC(C)C)n1 (stereo not drawn),Percent Effect,"30 µM, 30.03 µM",-16.62%
O=C1CC2(CCN(Cc3ccoc3)CC2)CN1Cc1cc(F)cc(F)c1,Percent Effect,"30 µM, 30.03 µM",-15.51%
COc1ccc(OCCc2cc(C3CNCCO3)nn2C)cc1 (stereo not drawn),Percent Effect,"30.3 µM, […]",1.828%
c1ccc(-c2nc(CCNc3nnc(C4CCC4)o3)no2)cc1,Percent Effect,"30.3 µM, […]",99.59%
O=C(NCCc1nnc2n1CCC2)NCC1(c2ccccc2)CC1,Percent Effect,"30.3 µM, […]",3.515%
Cc1csc2c(N3CCNC(C(=O)Nc4ccc(F)cc4)C3)ncnc12 (stereo not drawn),Percent Effect,"30 µM, 30.03 µM",72.13%
C1CCC(CNC2CCCN(Cc3noc(C4CC4)n3)C2)C1 (stereo not drawn),Percent Effect,"30.3 µM, […]",26.01%
Cc1nc(Nc2cnccn2)cc(C2CCCN2)n1.Cl (stereo not drawn),Percent Effect,"30.3 µM, […]",-13.8%
O=C(COC[C@@]12CCC[C@@H]1CN(C1CCCC1)C2)N1CCCC1.O=C(O)C(F)(F)F,Percent Effect,"30.3 µM, […]",-80.12%
CSc1ccc(CNC(c2ccccc2F)c2nccn2C)cc1.Cl (stereo not drawn),Percent Effect,10 µM,-81.16%
CN(C)C(=O)Cc1ccccc1NCc1cccc2cccnc12,Percent Effect,"30.3 µM, […]",4.964%
CN(C)C(=O)Cc1ccccc1NCc1cc(C#N)ccc1F,Percent Effect,"30.3 µM, […]",-2.182%
CN(C)C(=O)Cc1ccccc1NCc1cccc(F)c1F,Percent Effect,"30.3 µM, […]",97.11%
CN(C)CCNC(=O)c1sccc1N(C)S(=O)(=O)c1ccc(Cl)cc1,Percent Effect,"30 µM, 30.03 µM",-35.26%
COc1ccc(-c2cc(CN)ccc2F)c(OC)c1OC,Percent Effect,"30.3 µM, […]",-22.81%
COc1ccc(-c2ccccc2CN)c(OC)c1,Percent Effect,"30 µM, 30.03 µM",-56.26%
COc1ccc(-c2ccccc2CCN)c(OC)c1OC,Percent Effect,"30 µM, 30.03 µM",106.1%
CO[C@H]1CCN(Cc2ccoc2)C[C@@H]1Cc1ccccc1.O=C(O)C(F)(F)F,Percent Effect,"30.3 µM, […]",-12.49%
C[C@@H]1C[C@@H]2CCN(C(=O)c3ccncn3)C[C@H]2O1,Percent Effect,"30 µM, 30.03 µM",-27.33%
COc1cc(N2CCC3(CCCN(C(=O)c4cnccn4)C3)C2)ncn1.O=C(O)C(F)(F)F (stereo not drawn),Percent Effect,"30 µM, 30.03 µM",-22.02%
O=C(NCCCO)c1cc(-c2ccc3c(c2)CCO3)n[nH]1,Percent Effect,"30 µM, 30.03 µM",-14.14%
O=C(NCCCN1CCOCC1)c1cc(-c2ccc3c(c2)CCO3)n[nH]1,Percent Effect,"30 µM, 30.03 µM",57.45%
O=C(NCCN1CCOCC1)c1cc(-c2ccc3c(c2)CCO3)n[nH]1,Percent Effect,"30 µM, 30.03 µM",31.8%
O=C(NCc1nnc2n1CCCCC2)N(CC1CCOC1)C1CC1 (stereo not drawn),Percent Effect,"30 µM, 30.03 µM",-56.14%
CNc1cc2c(nn1)CCN(C(=O)c1cccc3c1OCCO3)C2,Percent Effect,10 µM,-31.25%
COc1ccc(CN2CCC(CO)(Cc3ccc(Cl)cc3)CC2)c(O)c1,Percent Effect,"30.3 µM, […]",-63.01%
COc1cccc(CN2CCC(CO)(Cc3ccc(Cl)cc3)CC2)c1O,Percent Effect,"30.3 µM, […]",102.9%
OCC1(Cc2ccc(Cl)cc2)CCN(Cc2ccccc2O)CC1,Percent Effect,"30.3 µM, […]",-146.1%
CC(C)CNC(=O)[C@H]1C[C@@H]2CN(C(=O)Nc3ccc(F)cc3)C[C@H]1O2,Percent Effect,"30 µM, 30.03 µM",-34.27%
O=C(O)C(F)(F)F.O=S(=O)(c1ccccc1)N1CCC2(CCCN2Cc2cccc(Cl)c2)C1 (stereo not drawn),Percent Effect,"30 µM, 30.03 µM",-34.57%
O=S(=O)(c1ccccc1)N1CCC2(CCCN2Cc2ccc(Cl)cc2)C1 (stereo not drawn),Percent Effect,"30.3 µM, […]",61.41%
O=S(=O)(c1ccccc1)N1CCC2(CCCN2Cc2ccccc2Cl)C1 (stereo not drawn),Percent Effect,"30.3 µM, […]",33.63%
CCS(=O)(=O)N1CCCC2(CCCN2Cc2cccc(F)c2)C1.O=C(O)C(F)(F)F (stereo not drawn),Percent Effect,"30 µM, 30.03 µM",-82.26%
O=S(=O)(c1ccccc1)N1CCC2(CCCN2Cc2cccc(F)c2)C1 (stereo not drawn),Percent Effect,"30.3 µM, […]",56.8%
O=C(O)C(F)(F)F.O=C(O)C(F)(F)F.O=S(=O)(c1ccccc1)N1CCC2(CCCN2Cc2cccnc2)C1 (stereo not drawn),Percent Effect,"30.3 µM, […]",-446.5%
O=C(C1CC1)N1CCC2(CCN2Cc2ccc(F)cc2)C1.O=C(O)C(F)(F)F (stereo not drawn),Percent Effect,"30.3 µM, […]",-12.66%
Cc1cccnc1CN1CC[C@H](Oc2cccc(F)c2)[C@@](C)(O)C1,Percent Effect,"30.3 µM, […]",-17.61%
O=C1CC(NS(=O)(=O)c2ccc(Br)cc2)CN1 (stereo not drawn),Percent Effect,"30 µM, 30.03 µM",-19.04%
CN(C(=O)CSc1ccccn1)C1CCCN(CCc2ccccc2)C1 (stereo not drawn),Percent Effect,"30 µM, 30.03 µM",106.3%
CC(C)C(=O)NCC(=O)N(C)C1CCCN(CCc2ccccc2)C1 (stereo not drawn),Percent Effect,"30.3 µM, […]",1.246%
CN(C(=O)CCc1ccncc1)C1CCCN(CCc2ccccc2)C1 (stereo not drawn),Percent Effect,"30 µM, 30.03 µM",2.42%
CCn1nccc1C(=O)NC(Cn1cccn1)C(C)(C)C (stereo not drawn),Percent Effect,"30.3 µM, […]",-6.087%
CC(C)(C)C(Cn1cccn1)NC(=O)c1ccco1 (stereo not drawn),Percent Effect,"30.3 µM, […]",101.2%
Cn1cc(C(=O)NC(Cn2cccn2)C(C)(C)C)cn1 (stereo not drawn),Percent Effect,"30.3 µM, […]",-4.857%
CC(CNC(=O)CCCn1cncn1)N1CCc2ccccc2C1 (stereo not drawn),Percent Effect,"30 µM, 30.03 µM",-32.01%
CCCC(=O)Nc1sc(C(=O)OCC)c(C)c1C#N,Percent Effect,"30 µM, 30.03 µM",19.97%
Cc1sc(NC(=O)CN(C)S(C)(=O)=O)c(C#N)c1C,Percent Effect,"30 µM, 30.03 µM",51.13%
CCOC(=O)c1sc(NC(=O)CN(C)S(C)(=O)=O)c(C#N)c1C,Percent Effect,"30 µM, 30.03 µM",-8.874%
Cl.O=C(Nc1nc2c(s1)CNCC2)NC1CCCC1,Percent Effect,"30 µM, 30.03 µM",-50.11%
Cl.NC(C(=O)N1CCSc2ccccc2C1)c1ccccc1 (stereo not drawn),Percent Effect,"30 µM, 30.03 µM",1.138%
Cc1nn2c(-c3snnc3C)nnc2s1,Percent Effect,"30 µM, 30.03 µM",-55.36%
COCCC(=O)N1CC2(CCN(Cc3cccc(Cl)c3)CC2)C1.O=C(O)C(F)(F)F,Percent Effect,"30 µM, 30.03 µM",-25.19%
Cc1nnc(N2CC[C@H]3C[C@@H](C(=O)N4CCCC4)O[C@H]3C2)s1.O=C(O)C(F)(F)F,Percent Effect,"30.3 µM, […]",-391.5%
O=C(Nc1cccc(F)c1)C1CCCN1c1nccs1 (stereo not drawn),Percent Effect,"30.3 µM, […]",1.599%
O=C1NCc2ccc(NC(=O)C3CCCN3c3nccs3)cc21 (stereo not drawn),Percent Effect,"30 µM, 30.03 µM",23.55%
O=C(Nc1ccc(OC2CCCC2)cc1)C1CCCN1c1nccs1 (stereo not drawn),Percent Effect,"30.3 µM, […]",83.44%
O=C(N1CCOCC1)[C@@]12CCO[C@@H]1CCN(CC1CCCC1)C2.O=C(O)C(F)(F)F,Percent Effect,"30 µM, 30.03 µM",-11.27%
CN(Cc1cccc(F)c1)C(=O)CS(=O)(=O)Cc1c(Cl)cccc1Cl,Percent Effect,"30.3 µM, […]",83.04%
Cc1ccccc1CS(=O)(=O)CC(=O)N(C)Cc1cccc(F)c1,Percent Effect,"30.3 µM, […]",-71.65%
CN(Cc1cccc(F)c1)C(=O)CS(=O)(=O)Cc1ccc(Cl)c(Cl)c1,Percent Effect,"30.3 µM, […]",45.42%
CCOc1nnc(CN(C)CC2CCCN2c2cccnn2)s1 (stereo not drawn),Percent Effect,"30 µM, 30.03 µM",2.197%
O=C(O)C(F)(F)F.O=C(O)C(F)(F)F.O=C(c1cnc2n1CCN(Cc1ccccc1)C2)N1CCCC1,Percent Effect,"30.3 µM, […]",-305.8%
CCc1cccc(N2CCC(NC(=O)c3ccco3)CC2)c1,Percent Effect,10 µM,-6.636%
same,Percent Effect,"30.3 µM, […]",-4.063%
COc1ccc(N2CCC(N3CCOC(C(F)(F)F)C3)CC2)cc1 (stereo not drawn),Percent Effect,"30 µM, 30.03 µM",-19.82%
O=C(O)c1ccccc1C1CCN(C2CCN(c3ccccc3)CC2)C1 (stereo not drawn),Percent Effect,"30.3 µM, […]",-16.4%
NC1CCN(C2CCN(c3ccc(-c4ccco4)cc3)CC2)CC1,Percent Effect,"30.3 µM, […]",-49.5%
CNC1CCN(C2CCN(c3ccc(-c4ccco4)cc3)CC2)CC1,Percent Effect,"30.3 µM, […]",100.1%
NCC1CCN(C2CCN(c3ccc(-c4ccco4)cc3)CC2)C1 (stereo not drawn),Percent Effect,"30.3 µM, […]",100.4%
Cn1cc(CN2CCc3onc(C(=O)N4CCCC4)c3C2)cn1.O=C(O)C(F)(F)F,Percent Effect,"30.3 µM, […]",-19.54%
O=C(c1cscn1)N1C[C@H]2CCC[C@@]2(COCc2ccccn2)C1,Percent Effect,"30.3 µM, […]",-7.729%
